# ERa SRC1 pot – enhancers of ERα–SRC-1 coactivator binding, primary screen, biochemical, TR-FRET, ERα LBD, low estradiol | coactivator binding (% of control), % at 25.6 µM | TR-FRET ERalpha-LBD/SRC-Cy5 coactivator binding, 2 h; 100 = basal binding, no effect | hit rate 1.3% among 86,000 | Estrogen receptor (Homo sapiens), P03372; in the data active means activity above about 200%;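 further: binding measured in presence of low estradiol as agonist stimulus; 0% = peptide alone without receptor and 100% = receptor with peptide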
# Target sequence (P03372 whole entry, looked up, the tested form may be a part): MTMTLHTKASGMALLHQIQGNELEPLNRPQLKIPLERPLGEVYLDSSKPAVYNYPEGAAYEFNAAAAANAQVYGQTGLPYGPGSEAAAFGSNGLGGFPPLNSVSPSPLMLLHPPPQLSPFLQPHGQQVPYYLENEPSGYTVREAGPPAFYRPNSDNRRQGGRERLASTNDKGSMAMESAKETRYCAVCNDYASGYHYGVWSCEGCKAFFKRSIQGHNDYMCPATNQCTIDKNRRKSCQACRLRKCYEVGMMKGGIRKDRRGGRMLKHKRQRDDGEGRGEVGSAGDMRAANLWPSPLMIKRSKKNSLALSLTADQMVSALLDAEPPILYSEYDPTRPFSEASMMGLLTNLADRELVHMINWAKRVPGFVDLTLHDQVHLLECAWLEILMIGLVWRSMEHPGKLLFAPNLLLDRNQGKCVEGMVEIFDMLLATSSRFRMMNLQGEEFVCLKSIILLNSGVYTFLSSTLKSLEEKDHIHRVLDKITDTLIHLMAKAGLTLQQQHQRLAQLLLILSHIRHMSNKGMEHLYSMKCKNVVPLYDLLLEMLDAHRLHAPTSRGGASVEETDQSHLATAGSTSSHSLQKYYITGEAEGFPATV
# ERa SRC1 inh – ERα–SRC-1 coactivator interaction inhibitors, primary screen, biochemical, TR-FRET, ERα LBD, estradiol-bound; AID 629, 2007; hit rate 1.7% among 86,000; TR-FRET ER-alpha LBD / SRC-1 peptide; Estrogen receptor (Homo sapiens), P03372; inhibition, % at 25.6 µM; in the data active means inhibition above about 50%;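 further: 0% = receptor plus peptide control and 100% = peptide only without receptor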
# PLK1 kinase inh – human PLK1 kinase inhibitors, primary screen, biochemical, TR-FRET | Serine/threonine-protein kinase PLK1 (Homo sapiens), P53350 | recombinant PLK1 kinase, TR-FRET peptide phosphorylation | inhibition, % at 10 µM | hit rate 0.53% among 97,000 | AID 619, 2007;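 active means inhibition of 50% or more in the single-concentration screen; inactive means inhibition below 50%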;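 further: 0% = DMSO max control and 100% = H-89 dihydrochloride min control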
# Smad3 FoxH1 inh – Smad3/FoxH1 peptide binding inhibitors, primary screen, biochemical, TR-FRET; Mothers against decapentaplegic homolog 3 (Homo sapiens), P84022; TR-FRET Smad3/Dy647-FoxH1 peptide binding, europium anti-His; inhibition, % at 25 µM; hit rate 0.29% among 88,000;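 active means compounds that reduce the energy-transfer binding signal between the protein and its labelled peptide by more than half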;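 further: 0% = Smad3 plus labelled peptide maximal FRET and 100% = peptide-only background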
# Plk1 PBD FP – Plk1 polo box domain binding inhibitors, primary screen, biochemical, fluorescence polarization; Serine/threonine-protein kinase PLK1 (Homo sapiens), P53350; Plk1 PBD phosphopeptide binding; inhibition, %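 (tested at about 20 µM)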; hit rate 0.13% among 97,000; in the data active means inhibition above about 34%, passing the limit was not always enough
# ERb SRC1 inh – inhibitors of ERβ-SRC1 coactivator interaction, primary screen, biochemical, TR-FRET, ERβ LBD, SRC-1 peptide | Estrogen receptor beta (Homo sapiens), Q92731 | TR-FRET ER-beta LBD / SRC1-Cy5 peptide binding; receptor agonist-loaded with 1 µM estradiol | inhibition, % at 25.6 µM | hit rate 1.3% among 86,000;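 active means compounds whose percent inhibition of the receptor-coactivator binding signal exceeds about 50% in the single-dose screen, limit read from the data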;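 further: 0% = receptor plus peptide wells without compound and 100% = peptide-only wells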
# An asterisk follows results filed as active; i = inactive; . = no result given; [ ] = remark or other dose. The list is not random: actives were taken first. Their share in the collection is about 3.3%.
SMILES,ERa SRC1 pot,ERa SRC1 inh,PLK1 kinase inh,Smad3 FoxH1 inh,Plk1 PBD FP,ERb SRC1 inh
Nc1ccc(N=Nc2ccc(-c3ccc(O)cc3)cc2)c2ccc(S(=O)(=O)O)cc12,.,.,.,17.5,.,.
CCOC(=O)CCn1c(=O)c2c(nc(Br)n2Cc2ccccc2)n(C)c1=O,119.3,-4.4,5.2,-2.7,-11.2,0.7
COc1ccc(CCC(=O)NCc2ccco2)cc1,211.8*[fluorescence artefact?],57.8*[fluorescence artefact?],-9.8,-3.1,-11.1,49.4
O=C1c2ccccc2CC1(Cc1ccccc1)Cc1ccccc1,278.9*,1.5,-7.6,-11.0,-7.6,-6.2
Cc1cc(C(=O)CSc2nnc(-c3ccccc3)n2C)c(C)n1C,115.0,4.2,-9.7,-7.7,5.8,5.9
N=C(N)CCNC(=O)[C@@H]1CCC(N)=N1,.,.,.,1.7,.,.
CCn1c(SCC(=O)Nc2ccc3c(c2)c2ccccc2n3CC)nnc1-c1ccco1,83.2,63.1*,-13.4,11.4,25.3,48.7
COc1cc(C(=O)OCC(=O)NCc2ccco2)cc(OC)c1OC,82.3,-9.9,-7.2,-3.1,20.3,-5.5
CC(=O)Nc1ccc(N2CCN(C(C)=O)CC2)cc1,79.8,22.9,-3.6,0.5,27.9,63.5*
O=C(O)[C@H](CCc1ccccc1)N1C(=O)c2ccccc2C1=O,.,.,.,26.3,.,.
Cc1cc(NC(=O)CSc2nnc(-c3ccoc3C)o2)no1,115.9,-9.3,-1.6,-0.6,21.9,-6.8
CN(C)CCn1c(C(=O)Nc2ccccc2)cc2ccccc21,129.0,1.9,-0.4,15.1,-26.9,-0.7
CCOc1cc(NC(=O)c2cccs2)c(OCC)cc1NC(=O)c1ccco1,75.4,7.7,-8.5,-5.6,14.7,64.8*
CCN(CC)S(=O)(=O)c1cccc(-c2nc3n(n2)Cc2ccccc2-3)c1,160.8,4.1,3.0,-2.9,-2.0,11.3
O=C(N/N=C/c1ccncc1)/C(=C/c1ccccc1)NC(=O)c1ccccc1,.,.,-8.4,.,-22.4,.
CC1(C)N=C(N)N=C(N)N1c1cccc(OCc2cccc([N+](=O)[O-])c2)c1,.,.,.,33.1,.,.
O=C(Cc1cccs1)Nc1nnc(CCc2ccccc2)s1,102.5,15.7,-4.3,-11.1,-20.5,19.5
O=C1CCCC2=C1C1(O)C(=O)c3ccccc3C1(O)O2 (stereo not given),124.5,3.4,-1.0,65.9*,-4.6,-9.9
Cc1cc(C)c(C#N)c(SC2CCCCC2=O)n1 (stereo not given),105.5,-6.7,-3.2,5.3,9.1,-6.0
COc1ccc2nc3oc(C(=O)N4CCN(c5cccc(C(F)(F)F)c5)CC4)cc3cc2c1,118.0,66.2*,-7.0,-0.3,23.3,37.2
N#Cc1c(N)nc(SCc2ccccc2)c(C#N)c1-c1ccco1,213.2*,8.7,-3.7,-2.4,-0.4,46.8
Cc1cc(OC(=O)c2ccco2)c2c(C)cc(=O)oc2c1,272.4*,5.5,3.7,20.4,-17.8,5.2
Fc1cccc(CSc2ncnc3c2oc2ccccc23)c1,401.8*[fluorescence artefact?],47.3,-13.2,8.0,-0.2,57.2*[fluorescence artefact?]
N#Cc1ccccc1OCC(=O)NC(N)=O,.,.,-1.9,.,-2.9,.
CN(C(=O)CN1CCC(NC(=O)C2CCCCC2)CC1)C1CCCCC1,211.1*[fluorescence artefact?],1.8,-9.4,8.6,-0.9,3.1
SMILES,ERa SRC1 pot,ERa SRC1 inh,PLK1 kinase inh,Smad3 FoxH1 inh,Plk1 PBD FP,ERb SRC1 inh
Cc1nc2ccc(S(=O)(=O)NCC(=O)NCCN3CCCCCC3)cc2s1,54.5,57.1*[fluorescence artefact?],5.0,-7.9,11.6,22.4
O=[N+]([O-])c1ccc2c(c1)Cc1cc(N=Cc3ccc4c(c3)OCO4)ccc1-2,.,.,.,2.0,.,.
COc1ccc(N2Cc3cccc(C(=O)N4CCN(C(=O)c5ccco5)CC4)c3C2=O)cc1,83.5,70.6*,-9.6,29.3,-17.5,68.1*
N=c1c(-c2nc3ccccc3[nH]2)cc(C(=O)c2cccs2)nn1-c1ccccc1,61.3,91.8*[fluorescence artefact?],-9.0,8.5,-1.6,62.5*[fluorescence artefact?]
CCn1c(SCc2nc3sc(C(=O)O)c(C)c3c(=O)[nH]2)nc2ccccc21,.,.,56.2*,.,-45.0,.
CCOc1cc(C(=O)OCC(=O)NCc2ccco2)cc(OCC)c1OCC,79.8,56.9*[fluorescence artefact?],-8.3,2.3,28.9,44.5
N#Cc1c(N)nc(SCc2ccccn2)c(C#N)c1-c1cccs1,373.2*[fluorescence artefact?],21.6,-183.4,4.2,-2.9,26.7
O=C(O)c1cc(N=Cc2ccccc2O)cc(C(=O)O)c1,.,.,.,-15.3,.,.
O=S(=O)(Nc1nccs1)c1cc(Cl)ccc1Cl,51.2,55.9*,-3.1,4.1,16.2,51.2*
CC(C)CSc1nc2c(c(=O)[nH]c(=O)n2C)n1CCc1ccccc1,110.8,-6.5,0.3,4.0,-6.8,3.6
CN(C)C(CNC(=O)c1cccc(S(=O)(=O)N2CC3(C)CC2CC(C)(C)C3)c1)c1ccco1 (stereo not given),83.2,0.3,.,13.5,.,7.4
Cc1ccccc1OCC(=O)N(Cc1nc(-c2ccccc2)no1)C(C)C,323.1*[fluorescence artefact?],-2.4,-10.9,-11.9,-5.3,-6.0
Cc1ncc(CSc2ccccc2N)c(CO)c1O,.,.,.,-7.2,.,.
Cn1cc(NC(=O)c2cc(NC(=O)c3cc(NC=O)cn3C)cn2C)cc1C(=O)NCCC(=N)N,43.9,60.6*,.,13.7,.,71.1*
Cc1ccc(NS(=O)(=O)c2cccc(C(=O)OCC(=O)NCc3ccco3)c2)cc1,92.5,53.1*,.,3.3,.,45.0
Cc1ccc(-c2csc(NC(=O)c3cccc(S(=O)(=O)N4CCN(C)CC4)c3)n2)cc1,146.4,-9.0,.,-2.8,.,-7.4
CCOC(=O)c1[nH]c(CSc2nnc(-c3ccc(OC)cc3)o2)c(C(=O)OCC)c1C,127.0,10.2,-10.6,-12.6,14.0,9.2
O=C1c2ccccc2[C@@H]([C@H]2c3ccccc3C(=O)c3cc(Br)ccc32)c2ccc(Br)cc21,.,.,.,-11.6,.,.
O=C(O)c1ccccc1CN1CCC[C@@H](C(=O)O)C1,.,.,.,-3.2,.,.
CCC1Oc2ccccc2N(CC(=O)Nc2ccccc2OC)C1=O (stereo not given),122.8,-2.1,-9.4,2.2,-46.0,-8.8
COC(=O)c1ccc(S(=O)(=O)N(Cc2cc3cc4c(cc3[nH]c2=O)OCO4)C2CCCCC2)cc1,306.1*,4.1,.,-18.9,.,-3.9
O=C(c1ccco1)N1CCN(S(=O)(=O)c2ccc3c(c2)CCN3C(=O)C2CC2)CC1,115.7,-0.6,-3.7,-2.9,-20.0,-6.4
CCC1=NNc2cccc3c(OC)ccc1c23,-2.3,99.1*[fluorescence artefact?],68.1*,65.5*[fluorescence artefact?],-0.9,100.5*[fluorescence artefact?]

# High-throughput results from PubChem BioAssay.
